Experimental data published in PubChem BioAssay (EPA / NIEHS).
The source made the active and inactive calls. How the source made its calls: active means hit-call score of the fitted dose curve at least 0.9, where 1 is the maximum; inactive means score below 0.9.

Legend:
Conditions in all cases: mRNA level, 48 h; actives raise or lower the signal
[1] = read-out: Alpha-fetoprotein (AFP) gene, AFP (gene 174); assay: LTEA_HepaRG_AFP: Life Technologies and Expression Analysis (LTEA) Assay for Alpha-fetoprotein (AFP) gene using HepaRG (AID 2283472)
Outline: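 Differentiated human HepaRG cells exposed 48 h in serum-free induction medium, 8-point half-log series from 100 uM in 0.5% DMSO, duplicate. AFP mRNA by qRT-PCR, normalized to ACTB, GAPDH, POLR2A; bidirectional fit vs DMSO.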

BCL2L11 (gene 10018) = assay: LTEA_HepaRG_BCL2L11: Life Technologies and Expression Analysis (LTEA) Assay for Bcl-2 (BCL2L11) gene using HepaRG (AID 2283473)
Outline: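 Cells were plated, cultured 48 h, switched to serum-free induction medium, then dosed in duplicate for 48 h at eight half-log concentrations up to 100 uM. Lysates underwent RNA isolation and TaqMan qRT-PCR; gain or loss versus DMSO was fitted.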

[2] = read-out: Apolipoprotein A-V (APOA5) gene, APOA5 (gene 116519); assay: LTEA_HepaRG_APOA5: Life Technologies and Expression Analysis (LTEA) Assay for Apolipoprotein A-V (APOA5) gene using HepaRG (AID 2283474)
Outline: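 Human liver HepaRG cells are treated 48 h with test chemicals (100 uM top, half-log dilutions, 0.5% DMSO). APOA5 mRNA induction or loss is measured by qRT-PCR relative to vehicle.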

[3] = read-out: Apoptosis regulator Bcl-2 (Homo sapiens) (UniProt P10415); assay: LTEA_HepaRG_BCL2: Life Technologies and Expression Analysis (LTEA) Assay for Bcl-2 gene using HepaRG (AID 2283475)
Outline: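 Differentiated human HepaRG cells in serum-free induction medium exposed 48 h, in duplicate, to 8-point half-log series from 100 uM in 0.5% DMSO. BCL2 mRNA by qRT-PCR (TaqMan/Fluidigm), normalized to ACTB, GAPDH, POLR2A; bidirectional fit against DMSO.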

[4] = read-out: Bcl-2 (BID) gene, BID (gene 637); assay: LTEA_HepaRG_BID: Life Technologies and Expression Analysis (LTEA) Assay for Bcl-2 (BID) gene using HepaRG (AID 2283476)
Outline: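 Gene expression by qRT-PCR in HepaRG cells after 48 h exposure, duplicate wells, eight half-log concentrations topping at 100 uM in 0.5% DMSO. Normalized to ACTB, GAPDH, POLR2A; bidirectional fitting relative to DMSO.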

Caspase-3 (Homo sapiens) = Caspase-3 (Homo sapiens) (UniProt P42574); assay: LTEA_HepaRG_CASP3: Life Technologies and Expression Analysis (LTEA) Assay for cysteine-aspartic acid protease (CASP3) using HepaRG (AID 2283477)
Outline: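 In HepaRG liver cells dosed for 48 h at up to 100 uM (eight-point, duplicate), CASP3 expression changes are scored by qRT-PCR. Activity is fitted in both directions with 0.5% DMSO as baseline.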

[5] = read-out: Cytochrome P450 (CYP24A1), CYP24A1 (gene 1591); assay: LTEA_HepaRG_CYP24A1: Life Technologies and Expression Analysis (LTEA) Assay for Cytochrome P450 (CYP24A1) using HepaRG (AID 2283478)
Outline: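 Human liver HepaRG cultures receive each chemical for 48 h across an eight-point half-log series topping at 100 uM in 0.5% DMSO. Induction or suppression of CYP24A1 mRNA is scored relative to vehicle after housekeeping-gene normalization.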

[6] = read-out: Cytochrome P450 (CYP1A2), CYP1A2 (gene 1544); assay: LTEA_HepaRG_CYP1A2: Life Technologies and Expression Analysis (LTEA) Assay for Cytochrome P450 (CYP1A2) using HepaRG (AID 2283479)
Outline: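 Assesses CYP1A2 mRNA in human HepaRG liver cells after 48 h chemical exposure at up to 100 uM. Values come from qRT-PCR with bidirectional curve fitting relative to DMSO.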

[7] = read-out: cysteine-aspartic acid protease (CASP8), CASP8 (gene 841); assay: LTEA_HepaRG_CASP8: Life Technologies and Expression Analysis (LTEA) Assay for cysteine-aspartic acid protease (CASP8) using HepaRG (AID 2283480)
Outline: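 Differentiated human HepaRG cells, plated 48 h then switched to serum-free induction medium, were exposed in duplicate for 48 h to 8 half-log concentrations up to 100 uM in 0.5% DMSO. CASP8 mRNA was quantified by qRT-PCR, normalized to ACTB/GAPDH/POLR2A.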

[8] = read-out: Cytochrome P450 (CYP2B6), CYP2B6 (gene 1555); assay: LTEA_HepaRG_CYP2B6: Life Technologies and Expression Analysis (LTEA) Assay for Cytochrome P450 (CYP2B6) using HepaRG (AID 2283481)
Outline: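 Using 48 h treatment of HepaRG cells in serum-free induction medium, concentrations spanned half-log steps from 100 uM in 0.5% DMSO vehicle. CYP2B6 mRNA induction or loss is scored by qRT-PCR against DMSO.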

[9] = read-out: Cytochrome P450 2C19 (Homo sapiens) (UniProt P33261); assay: LTEA_HepaRG_CYP2C19: Life Technologies and Expression Analysis (LTEA) Assay for CYP2C19 using HepaRG (AID 2283482)
Outline: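 Human HepaRG liver cells received test chemicals for 48 h (highest 100 uM, half-log dilutions in 0.5% DMSO). CYP2C19 mRNA induction or loss is read by multiplexed qRT-PCR and fitted in both directions versus vehicle.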

CYP2C8 (gene 1558) = assay: LTEA_HepaRG_CYP2C8: Life Technologies and Expression Analysis (LTEA) Assay for CYP2C8 using HepaRG (AID 2283483)
Outline: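 Differentiated human HepaRG cells were exposed for 48 h in serum-free induction medium to eight half-log concentrations up to 100 uM in 0.5% DMSO, in duplicate. CYP2C8 mRNA was measured by TaqMan qRT-PCR, normalized to ACTB, GAPDH and POLR2A, and fitted bidirectionally against DMSO.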

CYP2C9 (gene 1559) = assay: LTEA_HepaRG_CYP2C9: Life Technologies and Expression Analysis (LTEA) Assay for CYP2C9 using HepaRG (AID 2283484)
Outline: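 Differentiated human HepaRG cells were exposed 48 h in serum-free induction medium to eight half-log concentrations up to 100 uM in 0.5% DMSO. CYP2C9 mRNA was measured by qRT-PCR, normalized to ACTB, GAPDH and POLR2A, and fitted bidirectionally against DMSO.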

CYP2E1 (gene 1571) = assay: LTEA_HepaRG_CYP2E1: Life Technologies and Expression Analysis (LTEA) Assay for CYP2E1 using HepaRG (AID 2283485)
Outline: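 HepaRG cells, plated 48 h, then exposed 48 h in serum-free induction medium to eight half-log concentrations from 100 uM in 0.5% DMSO, duplicate. CYP2E1 mRNA by qRT-PCR, normalized to ACTB/GAPDH/POLR2A; bidirectional fit versus DMSO.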

CYP4A11 (gene 1579) = assay: LTEA_HepaRG_CYP4A11: Life Technologies and Expression Analysis (LTEA) Assay for CYP4A11 using HepaRG (AID 2283486)
Outline: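 Readout is CYP4A11 mRNA induction or suppression (qRT-PCR, ACTB/GAPDH/POLR2A normalization) in human HepaRG cells after 48 h chemical treatment, concentrations to 100 uM in 0.5% DMSO, fitted bidirectionally against vehicle.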

[10] = read-out: Cytochrome P450 3A4 (Homo sapiens) (UniProt P08684); assay: LTEA_HepaRG_CYP3A4: Life Technologies and Expression Analysis (LTEA) Assay for CYP3A4 using HepaRG (AID 2283487)
Outline: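 Differentiated HepaRG cells, plated 48 h, then dosed 48 h in serum-free induction medium with 0.5% DMSO, 8 half-log concentrations up to 100 uM, duplicate. CYP3A4 mRNA by qRT-PCR, normalized to ACTB/GAPDH/POLR2A; bidirectional fit versus DMSO.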

[11] = read-out: DNA damage-inducible transcript 3 (DDIT3), DDIT3 (gene 1649); assay: LTEA_HepaRG_DDIT3: Life Technologies and Expression Analysis (LTEA) Assay for DNA damage-inducible transcript 3 (DDIT3) using HepaRG (AID 2283488)
Outline: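 HepaRG cells, 48 h after plating, exposed 48 h in serum-free induction medium to 8 half-log concentrations up to 100 uM in 0.5% DMSO, in duplicate. DDIT3 mRNA measured by TaqMan qRT-PCR, normalized to ACTB, GAPDH and POLR2A. Fitted bidirectionally against DMSO.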

[12] = read-out: Pro-epidermal growth factor (Homo sapiens) (UniProt P01133); assay: LTEA_HepaRG_EGF: Life Technologies and Expression Analysis (LTEA) Assay for Epidermal growth factor (EGF) using HepaRG (AID 2283489)
Outline: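 EGF expression changes in human HepaRG cells are scored by bidirectional fitting relative to 0.5% DMSO controls. Chemicals are tested at eight half-log concentrations up to 100 uM for 48 h in serum-free induction medium.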

[13] = read-out: Early growth response protein 1 (EGR1) transcription factor, EGR1 (gene 1958); assay: LTEA_HepaRG_EGR1: Life Technologies and Expression Analysis (LTEA) Assay for Early growth response protein 1 (EGR1) transcription factor using HepaRG (AID 2283490)
Outline: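 Differentiated human HepaRG cells in serum-free induction medium were exposed in duplicate for 48 h to eight concentrations (top 100 uM, half-log steps) in 0.5% DMSO. EGR1 mRNA was quantified by qRT-PCR, normalized to ACTB, GAPDH and POLR2A, and fitted bidirectionally versus DMSO.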

[14] = read-out: Ezrin (EZR), EZR (gene 7430); assay: LTEA_HepaRG_EZR: Life Technologies and Expression Analysis (LTEA) Assay for Ezrin (EZR) using HepaRG (AID 2283491)
Outline: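 EZR transcript levels came from Fluidigm qRT-PCR and were normalized to three housekeeping genes after 48 h chemical exposure of HepaRG cells. Dosing used an 8-point half-log series with a 100 uM top concentration in 0.5% DMSO, tested in duplicate; both directions were fitted versus vehicle.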

Apoptosis regulator Bcl-2 (Homo sapiens), sequence (P10415 whole entry, looked up): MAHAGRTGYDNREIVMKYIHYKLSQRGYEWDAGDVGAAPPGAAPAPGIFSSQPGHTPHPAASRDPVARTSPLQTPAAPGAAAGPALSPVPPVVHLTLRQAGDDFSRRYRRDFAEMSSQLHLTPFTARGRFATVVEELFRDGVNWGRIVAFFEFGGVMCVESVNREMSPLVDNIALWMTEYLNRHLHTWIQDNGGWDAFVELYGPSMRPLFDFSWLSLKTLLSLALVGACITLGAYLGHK
Cytochrome P450 2C19 (Homo sapiens), sequence (P33261 whole entry, looked up): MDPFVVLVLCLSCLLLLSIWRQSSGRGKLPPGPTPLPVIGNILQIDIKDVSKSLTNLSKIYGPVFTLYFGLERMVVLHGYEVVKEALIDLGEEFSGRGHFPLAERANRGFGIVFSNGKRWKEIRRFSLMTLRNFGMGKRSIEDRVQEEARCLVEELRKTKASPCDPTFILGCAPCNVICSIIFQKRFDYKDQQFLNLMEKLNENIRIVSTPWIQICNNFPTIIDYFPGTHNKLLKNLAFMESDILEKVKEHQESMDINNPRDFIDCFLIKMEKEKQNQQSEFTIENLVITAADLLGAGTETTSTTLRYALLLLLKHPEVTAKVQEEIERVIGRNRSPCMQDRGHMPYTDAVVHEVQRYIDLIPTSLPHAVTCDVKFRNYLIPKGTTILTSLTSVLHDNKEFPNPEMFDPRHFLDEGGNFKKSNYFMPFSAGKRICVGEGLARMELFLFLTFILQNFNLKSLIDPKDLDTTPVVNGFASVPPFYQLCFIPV
Caspase-3 (Homo sapiens), sequence (P42574 whole entry, looked up): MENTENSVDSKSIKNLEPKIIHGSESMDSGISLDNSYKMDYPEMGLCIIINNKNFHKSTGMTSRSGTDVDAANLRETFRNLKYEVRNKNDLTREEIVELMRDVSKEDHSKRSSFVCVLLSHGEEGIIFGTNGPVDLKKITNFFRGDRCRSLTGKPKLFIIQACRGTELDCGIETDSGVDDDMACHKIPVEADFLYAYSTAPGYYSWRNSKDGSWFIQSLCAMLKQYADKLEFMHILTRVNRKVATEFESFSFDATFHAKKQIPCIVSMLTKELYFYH
Cytochrome P450 3A4 (Homo sapiens), sequence (P08684 whole entry, looked up): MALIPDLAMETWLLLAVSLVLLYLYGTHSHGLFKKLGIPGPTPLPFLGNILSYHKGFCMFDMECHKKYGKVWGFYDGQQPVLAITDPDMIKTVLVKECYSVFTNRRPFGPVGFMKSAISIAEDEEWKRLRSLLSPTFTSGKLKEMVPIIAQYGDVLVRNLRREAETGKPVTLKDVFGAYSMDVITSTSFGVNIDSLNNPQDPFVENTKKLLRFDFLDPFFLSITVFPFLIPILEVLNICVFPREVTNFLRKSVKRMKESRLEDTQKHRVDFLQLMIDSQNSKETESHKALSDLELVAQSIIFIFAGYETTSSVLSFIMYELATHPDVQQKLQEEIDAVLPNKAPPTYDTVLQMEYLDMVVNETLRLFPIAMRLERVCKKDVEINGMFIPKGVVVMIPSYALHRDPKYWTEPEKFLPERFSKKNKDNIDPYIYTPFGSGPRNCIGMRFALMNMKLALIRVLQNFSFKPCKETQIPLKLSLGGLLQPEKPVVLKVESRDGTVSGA

**Q.** With `Nc1ccc(Oc2ccc(N)cc2)cc1` as the molecule, how does the outcome [1] read?
**A.** The outcome was “inactive”.

**Q.** And the outcome (BCL2L11 (gene 10018))?
**A.** Its outcome is “inactive”.

**Q.** What about the outcome [2] of the same molecule?
**A.** Its outcome is “inactive”.

**Q.** And the outcome [3]?
**A.** Its outcome is “inactive”.

**Q.** And the outcome [4]?
**A.** Its outcome is “inactive”.

**Q.** And the outcome (Caspase-3 (Homo sapiens))?
**A.** Its outcome is “inactive”.

**Q.** And the outcome [5]?
**A.** The outcome was “inactive”.

**Q.** What about the AC50 [6] of the same molecule?
**A.** Its AC50 is 40.7 µM (active).

**Q.** And the outcome [7]?
**A.** The outcome was “inactive”.

**Q.** And the AC50 [8]?
**A.** The AC50 was 67 µM (active).

**Q.** And the outcome [9]?
**A.** Its outcome is “inactive”.

**Q.** What about the outcome (CYP2C8 (gene 1558)) of the same molecule?
**A.** Its outcome is “inactive”.

**Q.** What about the outcome (CYP2C9 (gene 1559)) of the same molecule?
**A.** The outcome was “inactive”.

**Q.** What about the outcome (CYP2E1 (gene 1571)) of the same molecule?
**A.** Its outcome is “inactive”.

**Q.** What about the outcome (CYP4A11 (gene 1579)) of the same molecule?
**A.** Its outcome is “inactive”.

**Q.** And the outcome [10]?
**A.** The outcome was “inactive”.

**Q.** And the outcome [11]?
**A.** Its outcome is “inactive”.

**Q.** And the outcome [12]?
**A.** Its outcome is “inactive”.

**Q.** And the outcome [13]?
**A.** The outcome was “inactive”.

**Q.** And the outcome [14]?
**A.** The outcome was “inactive”.

**Q.** What does the source list for `O=C1CCCO1`?
**A.** outcome [1]: inactive; outcome (BCL2L11 (gene 10018)): inactive; outcome [2]: inactive; outcome [3]: inactive; outcome [4]: inactive; AC50 (Caspase-3 (Homo sapiens)): 50 µM (active); outcome [5]: inactive; outcome [6]: inactive; AC50 [7]: 78.5 µM (active); outcome [8]: inactive; outcome [9]: inactive; outcome (CYP2C8 (gene 1558)): inactive; outcome (CYP2C9 (gene 1559)): inactive; outcome (CYP2E1 (gene 1571)): inactive; AC50 (CYP4A11 (gene 1579)): 44.9 nM (active); outcome [11]: inactive; outcome [12]: inactive; outcome [13]: inactive; outcome [14]: inactive

**Q.** What does the source list for `C[N+](C)(C)CC1CO1` (centres undefined)?
**A.** outcome [1]: inactive; outcome (BCL2L11 (gene 10018)): inactive; outcome [2]: inactive; outcome [3]: inactive; outcome [4]: inactive; outcome (Caspase-3 (Homo sapiens)): inactive; outcome [5]: inactive; outcome [6]: inactive; outcome [7]: inactive; outcome [8]: inactive; outcome [9]: inactive; outcome (CYP2C8 (gene 1558)): inactive; outcome (CYP2C9 (gene 1559)): inactive; outcome (CYP2E1 (gene 1571)): inactive; outcome (CYP4A11 (gene 1579)): inactive; outcome [10]: inactive; outcome [11]: inactive; outcome [12]: inactive; outcome [13]: inactive; outcome [14]: inactive
